Measurements published in PubChem BioAssay AID1159580 (chemical genetic matrix, 2015).
About 2,000 (36%) of roughly 5,500 compounds were called active. Roughly 18% stayed inconclusive and do not appear here. Rule as the data show it: active = normalized growth mostly below about 0.91 (no sharp cut-off); inconclusive = no clear call, values can overlap the other calls; inactive = mostly above about 0.92. This is one part of the list.

Experiment: chemical genetic growth profiling, strain panel (AID 1159580);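 also: tested at 20 µM; growth read once vehicle control cultures reached saturation at 30 °C; 1 = growth at the plate median or of vehicle wells; lower values mean less growth of the strain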
Conditions: growth OD

Measured: normalized growth

O=c1cc[nH]c(=S)[nH]1
inactive: S. cerevisiae deletion strains, locus YJR075W, strain HOC1, active compounds read low 1.03 | S. cerevisiae deletion strains, locus YKL009W, strain mrt4, active compounds read low 1.04 | S. cerevisiae deletion strains, locus YKL068W, active compounds read low 1 | S. cerevisiae deletion strains, locus YKL085W, strain MDH1 (second series), active compounds read low 1.01 | S. cerevisiae deletion strains, locus YKL085W, strain MDH1, active compounds read low 1.01 | S. cerevisiae deletion strains, locus YKL160W, strain elf1, active compounds read low 1.06 | S. cerevisiae deletion strains, locus YKL190W, strain CNB1, active compounds read low 1.02 | S. cerevisiae deletion strains, locus YKR001C, strain vps1, active compounds read low 1.05 | S. cerevisiae deletion strains, locus YKR026C, strain gcn3, active compounds read low 1.01 | S. cerevisiae deletion strains, locus YKR091W, strain srl3, active compounds read low 1 | S. cerevisiae deletion strains, locus YLL001W, strain dnm1, active compounds read low 1.04 | S. cerevisiae deletion strains, locus YLL026W, active compounds read low 0.999 | S. cerevisiae deletion strains, locus YLL041C, strain sdh2, active compounds read low 1.01 | S. cerevisiae deletion strains, locus YLR027C, strain aat2, active compounds read low 1.02 | S. cerevisiae deletion strains, locus YLR039C, strain RIC1, active compounds read low 1.09 | S. cerevisiae deletion strains, locus YLR058C, strain SHM2, active compounds read low 1.02 | S. cerevisiae deletion strains, locus YLR102C, strain apc9, active compounds read low 0.992 | S. cerevisiae deletion strains, locus YLR113W, strain HOG1, active compounds read low 1.01 | S. cerevisiae deletion strains, locus YLR221C, strain rsa3, active compounds read low 1.01 | S. cerevisiae deletion strains, locus YLR258W, strain gsy2, active compounds read low 0.989 | S. cerevisiae deletion strains, locus YLR262C, strain YPT6 (second series), active compounds read low 1.03 | S. cerevisiae deletion strains, locus YLR262C, strain YPT6, active compounds read low 1.08 | S. cerevisiae deletion strains, locus YLR268W, strain sec22, active compounds read low 1.05 | S. cerevisiae deletion strains, locus YLR320W, strain mms22, active compounds read low 1.06 | S. cerevisiae deletion strains, locus YLR330W, strain CHS5, active compounds read low 1.03 | S. cerevisiae deletion strains, locus YLR342W, strain FKS1 (second series), active compounds read low 1 | S. cerevisiae deletion strains, locus YLR342W, strain FKS1, active compounds read low 1.01 | S. cerevisiae deletion strains, locus YLR357W, strain rsc2, active compounds read low 1.04 | S. cerevisiae deletion strains, locus YLR370C, strain arc18, active compounds read low 0.997 | S. cerevisiae deletion strains, locus YLR371W, strain rom2, active compounds read low 0.996 | S. cerevisiae deletion strains, locus YLR384C, strain iki3, active compounds read low 1.01 | S. cerevisiae deletion strains, locus YLR418C, strain cdc73, active compounds read low 1.03 | S. cerevisiae deletion strains, locus YML016C, strain PPZ1, active compounds read low 1.02 | S. cerevisiae deletion strains, locus YML032C, strain rad52, active compounds read low 1.05 | S. cerevisiae deletion strains, locus YML120C, strain ndi1, active compounds read low 1.01 | S. cerevisiae deletion strains, locus YML124C, strain tub3, active compounds read low 1.01 | S. cerevisiae deletion strains, locus YMR058W, strain fet3, active compounds read low 1.01 | S. cerevisiae deletion strains, locus YMR078C, strain ctf18, active compounds read low 1.02 | S. cerevisiae deletion strains, locus YMR125W, strain sto1, active compounds read low 1.05 | S. cerevisiae deletion strains, locus YMR129W, active compounds read low 0.999 | S. cerevisiae deletion strains, locus YMR205C, strain PFK2, active compounds read low 1.05 | S. cerevisiae deletion strains, locus YMR223W, strain ubp8, active compounds read low 0.992 | S. cerevisiae deletion strains, locus YMR231W, strain pep5, active compounds read low 1.01 | S. cerevisiae deletion strains, locus YMR263W, strain SAP30, active compounds read low 1.03 | S. cerevisiae deletion strains, locus YMR307W, strain GAS1, active compounds read low 1.01 | S. cerevisiae deletion strains, locus YNL067W, strain RPL9B, active compounds read low 1.03 | S. cerevisiae deletion strains, locus YNL071W, strain lat1, active compounds read low 1.02 | S. cerevisiae deletion strains, locus YNL128W, strain TEP1, active compounds read low 1.03 | S. cerevisiae deletion strains, locus YNL153C, strain GIM3, active compounds read low 1.03 | S. cerevisiae deletion strains, locus YNL183C, strain NPR1, active compounds read low 0.921 | S. cerevisiae deletion strains, locus YNL209W, strain ssb2, active compounds read low 1 | S. cerevisiae deletion strains, locus YNL233W, strain BNI4, active compounds read low 1.01 | S. cerevisiae deletion strains, locus YNL248C, strain rpa49, active compounds read low 1.09 | S. cerevisiae deletion strains, locus YNL250W, strain rad50, active compounds read low 1.01 | S. cerevisiae deletion strains, locus YNL271C, strain bni1, active compounds read low 1.01 | S. cerevisiae deletion strains, locus YNL298W, strain CLA4, active compounds read low 1.02 | S. cerevisiae deletion strains, locus YNL307C, strain MCK1, active compounds read low 1.01 | S. cerevisiae deletion strains, locus YNL322C, strain KRE1 (second series), active compounds read low 1.02 | S. cerevisiae deletion strains, locus YNL322C, strain KRE1, active compounds read low 1.02 | S. cerevisiae deletion strains, locus YNR049C, strain mso1, active compounds read low 1 | S. cerevisiae deletion strains, locus YNR052C, strain pop2, active compounds read low 1 | S. cerevisiae deletion strains, locus YOL006C, strain TOP1, active compounds read low 1.1 | S. cerevisiae deletion strains, locus YOL012C, strain htz1 1.32 | S. cerevisiae deletion strains, locus YOL147C, strain pex11, active compounds read low 1.01 | S. cerevisiae deletion strains, locus YOR001W, strain rrp6, active compounds read low 0.972 | S. cerevisiae deletion strains, locus YOR061W, strain CKA2, active compounds read low 1.02 | S. cerevisiae deletion strains, locus YOR069W, strain VPS5, active compounds read low 1.01 | S. cerevisiae deletion strains, locus YOR070C, strain gyp1, active compounds read low 0.997 | S. cerevisiae deletion strains, locus YOR080W, strain dia2, active compounds read low 1 | S. cerevisiae deletion strains, locus YOR083W, strain WHI5, active compounds read low 1.06 | S. cerevisiae deletion strains, locus YOR106W, strain vam3, active compounds read low 1.05 | S. cerevisiae deletion strains, locus YOR136W, strain idh2, active compounds read low 1.01 | S. cerevisiae deletion strains, locus YOR144C, strain elg1, active compounds read low 1.02 | S. cerevisiae deletion strains, locus YOR184W, strain ser1, active compounds read low 1.03 | S. cerevisiae deletion strains, locus YOR231W, strain MKK1, active compounds read low 1.01 | S. cerevisiae deletion strains, locus YOR265W, strain rbl2, active compounds read low 1.02 | S. cerevisiae deletion strains, locus YOR270C, strain vph1, active compounds read low 1.04 | S. cerevisiae deletion strains, locus YOR290C, strain snf2, active compounds read low 1.04 | S. cerevisiae deletion strains, locus YOR316C, strain cot1, active compounds read low 0.998 | S. cerevisiae deletion strains, locus YPL051W, strain arl3, active compounds read low 1.05 | S. cerevisiae deletion strains, locus YPL055C, strain LGE1, active compounds read low 1.06 | S. cerevisiae deletion strains, locus YPL078C, strain atp4, active compounds read low 1.06 | S. cerevisiae deletion strains, locus YPL106C, strain sse1, active compounds read low 1 | S. cerevisiae deletion strains, locus YPL240C, strain hsp82, active compounds read low 1.01 | S. cerevisiae deletion strains, locus YPL241C, strain CIN2, active compounds read low 1.01 | S. cerevisiae deletion strains, locus YPL256C, strain CLN2, active compounds read low 1 | S. cerevisiae deletion strains, locus YPR119W, strain clb2, active compounds read low 1 | S. cerevisiae deletion strains, locus YPR141C, strain kar3, active compounds read low 1.01 | S. cerevisiae deletion strains, locus YPR163C, strain tif3, active compounds read low 1.02 | S. cerevisiae deletion strains, locus YPR167C, strain met16, active compounds read low 1.02 | S. cerevisiae deletion strains, strain wtn01, active compounds read low 1.04 | S. cerevisiae strains, strain wild type, active compounds read low 1.03
